40 compounds from PubChem BioAssay (NCATS) can be followed below.

Results filed as inconclusive are left out. A number with no mark means an inactive call. Calls of active or inactive are those of the source. Calls follow the shape of the dose curve; as a rule, active = well fitted cell-killing curve with a large enough effect; inconclusive = small, poorly fitted or top-dose-only effect, or effect the other way; inactive = no such curve, though single readings can be large or run the other way.
Potency is read from the fitted curve at half-maximal effect.

The assay is described as follows: Quantitative High-Throughput drug screen in 47 multiple myeloma cell lines against the NCATS MIPE library collection: OPM2_DSMZ cell viability assay (AID 1919872). Also: nearly all actives have a fitted effect of over 30% in size. The following applies: OPM2 myeloma viability, CellTiter-Glo ATP luminescence, 48 h; series mostly up to 45.8 µM; viability (% of DMSO): at the top concentration. The source says: PI: Beverly A. Mock Ph.D.
Laboratory of Cancer Biology and Genetics,
Center for Cancer Research, National Cancer Institute,
National Institute of Health, Bethesda, Maryland
Drug resistance and disease progression are common in multiple myeloma (MM) patients, underscoring the need for new therapeutic combinations. […] We hypothesized that effective combinations would reduce MYC expression and enhance p16 activity. […] These preclinical data identify potentially useful drug combinations for evaluation in drug-resistant MM and reveal potential mechanisms of combined drug sensitivity.
Described herein is the primary MIPE qHTS used to cherrypick compounds. Validated compounds were then further tested for potential synergistic activiy.
[1] Peat TJ, Gaikwad SM, Dubois W, Gyabaah-Kessie N, Zhang S, Gorjifard S, Phyo Z, Andres M, Hughitt VK, Simpson RM, Miller MA, Girvin AT, Taylor A, Williams D, D'Antonio N, Zhang Y, Rajagopalan A, Flietner E, Wilson K, Zhang X, Shinn P, Klumpp-Thomas C, McKnight C, Itkin Z, Chen L, Kazandijian D, Zhang J, Michalowski AM, Simmons JK, Keats J, Thomas CJ, Mock BA. Drug combinations identified by high-throughput screening promote cell cycle transition and upregulate Smad pathways in myeloma. Cancer Lett. 2023 Aug 1;568:216284. doi: 10.1016/j.canlet.2023.216284. Epub 2023 Jun 24. PMID: 37356470; PMCID: PMC10408729.
SEQUENCE No. (e.g., 1, 2, 3, etc.); […] (e.g., Cells, Incubation, Reagent, etc.); VALUE and DESCRIPTION.
1; Cells; 5 uL; white, solid bottom 1536-well Greiner assay plate.
2; Compounds; 23 nL; Kalypsis pin tool (Wako USA) equipped with a 1536-well pin head to transfer to the assay plates.
3; Incubation; 48 hours; 37C incubation.
4; Reagent;5uL; CellTiter Glo (Promega).
5; Detector; 425V; Luminescence; Viewlux PerkinElmer.
NOTES (numbers refer to Sequence numbers above)
1. The cell-based screening methods employed in this study were like those previously published. Briefly, the corresponding myeloma cell lines were screened in 1,536-well plates with 500 cells, 5-uL per well for inhibition of cell viability (assessed by measuring ATP levels with CellTiterGlo).
2. NCATS MIPE 4.0 library of approved and investigational drugs were added using the Kalypsis pin tool. Wells treated with DMSO only for 100% viability and media only wells for 0% viability were used as controls.
3. The assay plates were covered and incubated for 48 hours in a 37C, 5% CO2 incubator with controlled humidity.
4. After 48 hours, CellTilter-GloTM luminescent substrate mix (Promega) reagent was added to the assay plate and plates we incubated for 5 min at room temperature.
5. Signal was measured as median relative luminescence units on a ViewLux (PerkinElmer) multiplate reader.
[1] Heske CM, Davis MI, Baumgart JT, Wilson K, Gormally MV, Chen L, Zhang X, Ceribelli M, Duveau DY, Guha R, Ferrer M, Arnaldez FI, Ji J, Tran HL, Zhang Y, Mendoza A, Helman LJ, Thomas CJ. Matrix Screen Identifies Synergistic Combination of PARP Inhibitors and Nicotinamide Phosphoribosyltransferase (NAMPT) Inhibitors in Ewing Sarcoma. Clin Cancer Res. 2017 Dec 1;23(23):7301-7311. doi: 10.1158/1078-0432.CCR-17-1121. Epub 2017 Sep 12. PMID: 28899971; PMCID: PMC6636827.
For orientation: ATP-based viability assays read luminescence as a measure of living cells.
As for `CC=C1NC(=O)[C@H]2CSSCCC=C[C@H](CC(=O)N[C@H](C(C)C)C(=O)N2)OC(=O)[C@H](C(C)C)NC1=O`, the Potency was 0.0296 µM (active).
The same measure, in the same setting: as for `C#Cc1cccc(Nc2ncnc3cc(OC)c(OCCCCCCC(=O)NO)cc23)c1`, the figure is 1.48 µM (active).
The same measure, in the same setting: as for `Cc1nc2cnc3ccc(C#Cc4cccnc4)cc3c2n1-c1ccc(C(C)(C)C#N)cc1`, the figure is 0.187 µM (active).
On to `O=C(c1cncc(Br)c1)N1CCC(N2CCCC2)CC1`, for which the “viability (% of DMSO)” value was 95.7%.
Turning to `COc1ccc(-c2cc3c(C)nc(N)nc3n(C3CCC(OCCO)CC3)c2=O)cn1` (stereo not given), the Potency is 0.0662 µM (active).
The same measure, in the same setting: as for `COc1cc(C)c(Sc2cnc(NC(=O)c3ccc(CNC(C)C(C)C)cc3)s2)cc1C(=O)N1CCN(C(C)=O)CC1` (stereo not given), the figure is 20.9 µM (active); as for `Cc1cc(Nc2cc(N3CCN(C)CC3)nc(Sc3ccc(NC(=O)C4CC4)cc3)n2)n[nH]1`, 20.9 µM (active).
As for `Cc1ccc(C(=O)Nc2cccc(C(F)(F)F)c2)cc1-c1ccc2nc(NCCN3CCOCC3)ncc2c1`, the Potency was 18.7 µM (active).
Same read-out and setting: in the case of `Cc1cc(CN2CCN(c3c(Br)cnc4nc(-c5ccc(N6CCN(C)CC6)cc5)[nH]c34)CC2)no1` it was 18.7 µM (active); in that of `Cc1cc(Nc2cc(N3CCN(C)CC3)nc(C=Cc3ccccc3)n2)n[nH]1`, 8.55 µM (active).
On to `COc1ccc(C=Cc2cc(OC)c(OC)c(OC)c2)cc1O`, for which the “viability (% of DMSO)” value is 4.74%.
Take `CCC1=C[C@@H]2CN(C1)Cc1c([nH]c3ccccc13)[C@@](C(=O)OC)(c1cc3c(cc1OC)N(C)[C@@H]1[C@@](O)(C(=O)OC)[C@H](OC(C)=O)[C@]4(CC)C=CCN5CC[C@]31[C@@H]54)C2`: the Potency was 0.0166 µM (active).
In the case of `Cc1c(Cn2c(C)nc3c(C(=O)O)cc(N4CCOCC4)cc32)cccc1C(F)(F)F`, the “viability (% of DMSO)” value was 117%.
Take `Nc1ccc(C(=O)c2cc3c(ccc4ccccc43)[nH]2)cc1`: the Potency is 6.62 µM (active).
Still for that read-out and setting: in the case of `O=C(CCCCCCC(=O)Nc1ccc([C@H]2O[C@@H](CSc3nc(-c4ccccc4)c(-c4ccccc4)o3)C[C@@H](c3ccc(CO)cc3)O2)cc1)NO` it was 20.9 µM (active); in that of `CC(C)CC(=O)Nc1n[nH]c2c1CN(C(=O)C1CCN(C)CC1)C2(C)C`, 2.35 µM (active); in that of `COc1ccc(OC)c(-c2nnc3ccc(-c4ccc(OC)c(O[C@@H]5CCOC5)c4)nn23)c1`, 23.5 µM (active).
Still for that read-out and setting: as for `CNC(=O)c1c(F)cccc1Nc1nc(Nc2cc3c(cc2OC)CCN3C(=O)CN(C)C)nc2[nH]ccc12`, the figure is 11.8 µM (active).
For `Cc1cc(Nc2ncnc3ccc(-c4ccc(CNCCS(C)(=O)=O)o4)cc23)ccc1Oc1ccn2ncnc2c1`, the Potency was 20.9 µM (active).
On the same count and under the same terms, as for `CC[C@@H]1C(=O)N(C)c2cnc(Nc3ccc(C(=O)NC4CCC(N5CCN(CC6CC6)CC5)CC4)cc3OC)nc2N1C(C)C` (stereo not given in full), the figure is 0.118 µM (active).
With `O=C(C=Cc1c(C(=O)O)[nH]c2cc(Cl)cc(Cl)c12)Nc1ccccc1`, the “viability (% of DMSO)” value was 104%.
Still for that read-out and setting: as for `O=C(NCCS(=O)(=O)c1ccc(C(F)(F)F)cn1)c1ccc(Cl)cc1`, the figure is 105%.
For the compound `CN1c2cc(O)c(N=NC(N)=O)cc2CC1S(=O)(=O)O` (stereo not given), the Potency was 14.8 µM (active).
Still for that read-out and setting: as for `Cc1cc(C(=O)N2CCN(c3cccc(Cl)c3)CC2)n(-c2ccccc2)n1`, the figure is 5.9 µM (active).
For `Clc1cccc(-c2nnnn2Cc2cccnc2)c1Cl`, the “viability (% of DMSO)” value was 108%.
For the compound `CCn1cc(-c2ccnc3[nH]c(-c4cccc(CN(C)C)c4)cc23)c(-c2ccc(NC(=O)N(C)C)cc2)n1`, the Potency was 11.8 µM (active).
Same read-out and setting: in the case of `Cc1c(CN2CCN(S(C)(=O)=O)CC2)sc2c(N3CCOCC3)nc(-c3cnc(N)nc3)nc12` it was 0.105 µM (active); in that of `CC(C)=CCCC(C)=CCCC(C)=CCSc1ccccc1C(=O)O`, 4.18 µM (active).
With `COc1ccc(CC2c3cc(OC)c(OC)cc3CC[N+]2(C)CCC(=O)OCCCCCOC(=O)CC[N+]2(C)CCc3cc(OC)c(OC)cc3C2Cc2ccc(OC)c(OC)c2)cc1OC` (stereo not given), the viability (% of DMSO) was 116% [at 5.15 µM].
For `CCS(=O)(=O)c1cccc(-c2cc(C(=O)NC3CCN(C)CC3)c(C)c3[nH]c4ncc(C)cc4c23)c1`, the Potency was 2.64 µM (active).
Take `CC1(C)CCC(c2ccc(Cl)cc2)=C(CN2CCN(c3ccc(C(=O)NS(=O)(=O)c4ccc(N[C@H](CCN5CCOCC5)CSc5ccccc5)c(S(=O)(=O)C(F)(F)F)c4)cc3)CC2)C1`: the Potency was 18.7 µM (active).
In the case of `O=C1CCC[C@@H]2[C@H]3CCC[N+]4([O-])CCC[C@@H](CN12)[C@@H]34` (stereo not given in full), the “viability (% of DMSO)” value was 118%.
On the same count and under the same terms, as for `Cc1cc(Nc2cc(CN3CCOCC3)c3nc(C)c(Cc4ccc(Cl)cc4F)n3n2)n[nH]1`, the figure is 78.3%; as for `COc1cccc(Nc2c(C(N)=O)cnc3c(C)cc(S(=O)(=O)c4cccc(C(=O)N(C)C)c4)cc23)c1`, 88.6% [at 23.2 µM].
`CCOc1cc2ncc(C#N)c(Nc3ccc(F)c(Cl)c3)c2cc1NC(=O)C=CCN(C)C`: the Potency was 14.8 µM (active).
Same read-out and setting: as for `CN[C@H]1CCc2cc(OC)c(OC)c(OC)c2-c2ccc(OC)c(=O)cc21`, the figure is 0.0017 µM (active); as for `COc1ccc2c(c1)CC[C@@H](CN(C)CC(=O)O)[C@H]2c1ccccc1`, 8.33 µM (active); as for `Cc1cccc(C=NNc2cc(N3CCOCC3)nc(OCCc3ccccn3)n2)c1`, 6.62 µM (active).
Still for that read-out and setting: in the case of `O=C(O)c1ccc2c(c1)nc(Nc1cccc(Cl)c1)c1ccncc12` it was 20.9 µM (active); in that of `NC(=O)Nc1cc(-c2cccc(F)c2)sc1C(=O)N[C@H]1CCCNC1`, 2.64 µM (active).
